The text below walks through data of the OligoGym collection.
Also: reference of the scale not given here.

The target in one experiment is TDRD10. Description: pooled miR-30 sensor sort-seq; sequence = guide strand. Conditions: shRNA.
Sequence TTTTGTGGACATCAAGAGGGTT gave a sensor-assay potency score (higher = more potent) of -0.194.

ATGAACATGACCACAGCCCAGG came in with a sensor-assay potency score (higher = more potent) of -1.56.

TTTGTGGACATCAAGAGGGTTG showed a sensor-assay potency score (higher = more potent) of -0.333.

TCCAACACTCCATTCTTCCCAA: the sensor-assay potency score (higher = more potent) is -0.74.

Consider TTTGCTTGTATTCACGAACAGT, for which the sensor-assay potency score (higher = more potent) is -0.914.

With TTCCTCCTTAGAAATATCCAGT, the sensor-assay potency score (higher = more potent) was -0.848.

Sequence TAGAAGGTACAGAATTTCCTCC had a sensor-assay potency score (higher = more potent) of 0.0428.

In turn, TTCTCCATTATCCAGAATCTGT showed a sensor-assay potency score (higher = more potent) of -1.03.

Take TTCACGAACAGTTTTCGCTTGT: the sensor-assay potency score (higher = more potent) is 0.41.

In the case of AAGTCGTCGCTGTCTAGGCTGC, the sensor-assay potency score (higher = more potent) is -0.771.

The sequence AAGATTGCCAACATACACCTCT yielded a sensor-assay potency score (higher = more potent) of 0.896.

Regarding TTTAGGATGTGCAACGCCGAGT, the sensor-assay potency score (higher = more potent) was -0.733.

Another experiment concerns the target TDRD7. The experiment is described as above. The conditions noted are these: shRNA.
As to TGACTTGTCACATATAGCCTTC, the sensor-assay potency score (higher = more potent) was -0.332.

The sequence TAAATTATCACTCATTTCCTTA yielded a sensor-assay potency score (higher = more potent) of -0.487.

Consider TAGATTGTGGAAGATCTGCTAA, for which the sensor-assay potency score (higher = more potent) was -0.00415.

On to TTAGTTACTTTGACATTTGTGT, for which the sensor-assay potency score (higher = more potent) is 0.2.

Consider TAGTGTAGGGAAACCTAGCTGT, for which the sensor-assay potency score (higher = more potent) is -0.0859.

Sequence TATCGTACAGAACAACAAGTGG yielded a sensor-assay potency score (higher = more potent) of -0.96.

As to TTAACCACAGCACTGCATCTGG, the sensor-assay potency score (higher = more potent) is -0.0871.

For the sequence TTCAATGACTGTCTGCACCAGT, the sensor-assay potency score (higher = more potent) was 0.309.

On to TTTCCTTTGTCTCTTAACGGTG, for which the sensor-assay potency score (higher = more potent) was -1.32.

On to TTTCTTGTAGAAACCGAGGTGG, for which the sensor-assay potency score (higher = more potent) was 0.248.

For the sequence TAGAAGGTCACTGAGCTTGTTC, the sensor-assay potency score (higher = more potent) is -0.0033.

Take ATAGTCAACATAGCATACCTTT: the sensor-assay potency score (higher = more potent) is -1.08.

In another experiment the target is TDRKH. Described as above. The conditions noted are these: shRNA.
Sequence TTATAAGTCTTGATAGTAGTAA had a sensor-assay potency score (higher = more potent) of -0.315.

Sequence TTTTCTTCTATGTCTTCAGGAA had a sensor-assay potency score (higher = more potent) of 0.0327.

Turning to ATCTTCTGAAACTTTCTCCAGT, the sensor-assay potency score (higher = more potent) was -0.507.

TTGTAGGTAAAGGTGCTGCTAC showed a sensor-assay potency score (higher = more potent) of -0.223.

For the sequence TTGTGTACTAATTCTAGCCCAA, the sensor-assay potency score (higher = more potent) amounted to 0.0219.

For TCTGTGTCCACATCAATCCGAG, the sensor-assay potency score (higher = more potent) was -0.281.

As for TTTAATATTGGCTCCTTGCCGG, the sensor-assay potency score (higher = more potent) is -0.28.

As for TTAATATTGGCTCCTTGCCGGC, the sensor-assay potency score (higher = more potent) was -1.54.

TTGATAGTAGTAATGTCCCTTC came in with a sensor-assay potency score (higher = more potent) of -0.374.

In turn, TATAAGTAGATCTTTGGCCAAG showed a sensor-assay potency score (higher = more potent) of -1.04.

TTGGTCTCAGTGAGCAACGTGC yielded a sensor-assay potency score (higher = more potent) of -0.522.

For the sequence ATGTCCTTCAACATGTCTGGGA, the sensor-assay potency score (higher = more potent) is -0.897.
